Screen size: about 16,000 compounds; about 5,700 (36%) were called active. Roughly 24% stayed inconclusive and do not appear here. The call rests on the fitted dose curve; in most records, active means well fitted curve in the direction sought with a large enough effect; inconclusive means small, poorly fitted or top-dose-only effect, or effect the other way; inactive means no such curve, though single readings can be large or run the other way. Some of the results follow.
The molecules below were run against Cytochrome P450 1A2 (Homo sapiens) (UniProt P05177) (assay: Cytochrome panel assay with activity outcomes). Conditions: recombinant CYP, pro-luciferin dealkylation, luminescence, p450-cyp1a2; series mostly up to 57.1 µM; activity, negative = inhibition: at the top concentration.
On the % scale 0 is the no-effect control and ±100 the full control effect.

Chain of Cytochrome P450 1A2 (Homo sapiens) (P05177 whole entry, looked up): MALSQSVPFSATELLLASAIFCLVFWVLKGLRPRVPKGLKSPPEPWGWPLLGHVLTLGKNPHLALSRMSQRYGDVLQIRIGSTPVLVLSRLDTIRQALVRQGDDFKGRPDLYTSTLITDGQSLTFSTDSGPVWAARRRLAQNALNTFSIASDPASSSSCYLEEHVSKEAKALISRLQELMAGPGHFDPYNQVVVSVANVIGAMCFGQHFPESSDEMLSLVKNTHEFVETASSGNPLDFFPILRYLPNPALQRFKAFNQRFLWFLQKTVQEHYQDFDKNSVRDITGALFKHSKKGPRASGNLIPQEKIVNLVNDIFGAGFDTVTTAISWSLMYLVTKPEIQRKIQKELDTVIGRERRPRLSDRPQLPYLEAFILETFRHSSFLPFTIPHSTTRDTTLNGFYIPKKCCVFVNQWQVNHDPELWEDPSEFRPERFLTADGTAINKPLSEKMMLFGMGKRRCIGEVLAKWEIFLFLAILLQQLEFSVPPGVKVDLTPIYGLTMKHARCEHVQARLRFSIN

activity, negative = inhibition, inactive:
CSCC[C@@H]1NC(=O)C/C=C\[C@@H](C)COC(=O)[C@@H](C)COC1=O 4.43% [at 11.4 µM]
O=C(NC(=S)Nc1ccc(C(=O)N2CCOCC2)cc1)c1ccc([N+](=O)[O-])cc1 -16.4%
CN(Cc1ccccc1)S(=O)(=O)c1ccc(OCC(=O)N2CCOCC2)cc1 -10.9%
CCCc1nnc(NC(=O)Cn2cnc3ccccc3c2=O)s1 -10.1%
NS(=O)(=O)Cc1noc2ccccc12 -5.73%
CC[C@@H]1OC(=O)[C@H](C)[C@H](O[C@@H]2C[C@](C)(OC)[C@H](O)[C@H](C)O2)[C@H](C)[C@H](O[C@@H]2O[C@@H](C)C[C@@H](N(C)C)[C@@H]2O)[C@](C)(O)C[C@H](C)[C@@H]2N[C@H](COCCOC)O[C@H]([C@@H]2C)[C@]1(C)O -13% [at 25.6 µM]
CC1=CC=CN2CC(O)CN=C12 (stereo not given) 11.4%
CN(C)CCCCN1CCc2c(n(C)c3ccccc23)C1=O -14.1% [at 2.29 µM]
CC(=O)SCC[N+](C)(C)C -12.4%
CCOc1cc(/C=C2/NC(=O)N(CC(=O)Nc3cccc(C)c3)C2=O)ccc1OC 1.61%
O=c1cc(CO)oc(CN2CCCC2)c1O -5.92%
CC[C@H]1CC[C@H]2[C@@H]3CC=C4C[C@H](OC(C)=O)[C@@H](N)C[C@@]4(C)[C@H]3CC[C@@]12C -5.9% [at 11.4 µM]
CN(C)C[C@H]1CCC[C@@H](CN(C)C)C1=O -12.2% [at 11.4 µM]
CC[N+](C)(CC)CCN1C(=O)c2ccccc2S1(=O)=O -12.1% [at 11.4 µM]
CCn1c2ccccc2c2cc(N=C3SC(CC(=O)Nc4ccccc4OC)C(=O)N3C)ccc21 (stereo not given) -20.4%
N[C@@H](Cc1c[nH]c2ccc([N+](=O)[O-])cc12)C(=O)O -10.4% [at 11.4 µM]
CCN(c1ccccc1)S(=O)(=O)c1ccc(NC(=S)NC(=O)c2ccc(Br)o2)cc1 0.527%
Cc1ccc(S(=O)(=O)N[C@H]2COC(=O)C/C=C\[C@H](C)[C@@H](NS(=O)(=O)c3ccc(C)cc3)COC(=O)C/C=C\[C@@H]2C)cc1 -10.6% [at 11.4 µM]
C[C@H](Oc1ccccc1)C(=O)N[C@@H]1C(=O)N2[C@@H]1SC(C)(C)[C@@H]2C(=O)O -7.23% [at 25.6 µM]
N=C(N)SCCc1ccc(CCSC(=N)N)cc1 -3.85%
CCCc1nnc(SCC(=O)N2CCCCC2C)n1CCCOC (stereo not given) 4.74%
COc1ccc(C(=O)N2CC3(CC(c4ccc(Cl)cc4)=NO3)C[C@H]2C(=O)NCC(N)=O)cc1 (stereo not given in full) -12.9%
O=C(O)c1ccccc1-c1ccccc1C(=O)Nc1ccccc1 -5.42%
CCC(C)(C(=O)NC1CCCC1)N(Cc1ccco1)C(=O)c1ccccn1 (stereo not given) -21.7%
COc1ccc(C2CC(=O)CC(=O)C2n2cncn2)cc1 (stereo not given) -6.41%
CCOc1ccc(C(=O)O)cc1OC -16.3%
CCC(Sc1ncccc1C(=O)O)C(=O)N1CCOCC1 (stereo not given) 15.3%
COc1ccc(-c2nnn(Cc3nc(N)nc(N4CCOCC4)n3)n2)cc1OC -27.8%
COC(=O)C(Cc1c[nH]c2ccccc12)NC(=O)C(C)C (stereo not given) -15.1%
C=CC[C@@H]1C=C[C@H](O/N=C\[C@@H](C)[C@H](OCc2ccccc2)C(C)C)[C@H](CO)O1 9.01% [at 11.4 µM]
Cc1ccc(C(=O)COC(=O)CNC(=O)C(c2ccccc2)c2ccccc2)cc1[N+](=O)[O-] -16.2%
N/C(CC/C(N)=N/O)=N\O -17.8% [at 11.4 µM]
NS(=O)(=O)c1cc(C(=O)O)c(O)c2ccccc12 -19.2% [at 11.4 µM]
CCCN1CCN(C(=O)CN2C(=O)CC(C)(C)S(=O)(=O)c3ccccc32)CC1 -7.7%

AC50, inactive:
CCC(CC)c1nnc(NC(=O)COc2ccc3c(C)cc(=O)oc3c2)s1
Cc1ccc(S(=O)(=O)N2CCN(S(C)(=O)=O)C2)cc1

AC50, active:
CCNc1ncc2ncc(=O)n(Cc3ccc(F)cc3)c2n1 1 µM
COc1cccc(C(=O)/C=C/c2ccc(SC)cc2)c1 2.51 µM
COc1cccc(-c2cc(N(C)Cc3ccco3)ncn2)c1 0.794 µM
N#CCSc1ncnc2c1cnn2CCO 15.8 µM
CC(C)CO[C@H](c1ccc2c(c1)OCO2)[C@H](C)Br 0.631 µM
O=S(=O)(c1ccccc1)N1CCN(c2cc(-c3ccccc3)nc3ncnn23)CC1 0.794 µM
CCOC(=O)CSc1n[nH]c(-c2cccnc2)n1 2.51 µM
CSc1nnc(-c2sc(-c3ccccc3)nc2C)n1C 11.2 µM
COc1ccccc1CNc1ncnc2ccc(-c3ccoc3)cc12 2.51 µM
CCOC(=O)CSC1=NC(=O)/C(=C\c2ccc(Cl)cc2)S1 3.55 µM
C=CCOC(=O)C1=C(C)NC(SCC(=O)OCC)=C(C#N)C1c1ccc(C)cc1 (stereo not given) 12.6 µM
CCNc1ncc2nc(-c3cccc(C#N)c3)c(=O)n(C)c2n1 2.51 µM
CCCn1c(=O)c2[nH]c(C3CCCC3)nc2n(CCC)c1=O 0.251 µM
O=S(=O)(c1ccccc1)c1cnn2c(C(F)(F)F)cc(-c3ccc(F)cc3)nc12 0.794 µM
CC(C)(C)[Si](C)(C)c1c2c(nc3ccc(OCc4ccccc4)cc13)-c1cccc(=O)n1C2 5.01 µM
CS/C(N)=N/N=C/c1ccc([N+](=O)[O-])cc1 14.1 µM
CC1CN(C(=O)c2cc3c(s2)CCC3)CC(C)O1 (stereo not given) 12.6 µM
COc1ccc(-c2nc3c([nH]2)c(=O)n(C)c(=O)n3C)c(OC)c1 2 µM
Cc1ccc(NC(=O)N/C=C/c2ccco2)cc1C 7.08 µM
COc1cccc(-c2nccc(NCc3cnc(C)cn3)n2)c1 0.501 µM
O=C(Nc1ccc(N2CCCCC2)cc1)c1cncc(Br)c1 4.47 µM
COCCNc1cc(-c2c(C)noc2C)ncn1 10 µM
N#CCCn1c(=O)c(-c2ccc(Cl)cc2)nc2cnc(OCc3ccccc3)nc21 2 µM
CCOc1[nH]n(-c2ccc(Cl)cc2)c(=O)c1C=Nc1ccc(Cl)cc1 2.82 µM
CN(Cc1cccc2ccccc12)Cc1cccc2ccccc12 3.16 µM
CCN(C(=O)COc1cc(=O)n(C)c2ccccc12)c1cccc(Cl)c1 15.8 µM
COC(=O)C1=C(C)NC(C)=C(C(=O)OCCSc2ccccc2)[C@@H]1C 0.794 µM
COc1cccc(-c2nccc(-n3ccnc3)n2)c1 0.0316 µM
CCCC1(C(=O)OC)C=C2C(=C(c3ccccc3)C(=O)C2C)CN1 (stereo not given) 15.8 µM

Source: PubChem BioAssay AID1851 (National Center for Advancing Translational Sciences (NCATS), 2009)
